# In PubChem BioAssay (NCATS):
# Records with an inconclusive call do not appear. Where a call stands in place of a potency, no number is given. The source made the active and inactive calls. The call rests on the fitted dose curve; in most records, active means well fitted curve in the direction sought with a large enough effect; inconclusive means small, poorly fitted or top-dose-only effect, or another doubt; inactive means no such curve, though single readings can be large; an effect the other way counts as inactive or inconclusive.
# Experiments:
# [1] = system: Zika virus NS2B-NS3 protease; experiment: Primary screen GU AMC qHTS for Zika virus inhibitors (AID 1347154); details: Zika NS2B-NS3 unlinked protease, AMC fluorogenic substrate; series mostly up to 54.1 µM; further: nearly all actives have a fitted effect of over 70% in size
# In short: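 Fluorogenic AMC-substrate cleavage by noncovalent NS2B-NS3 protease complex (25 nM, pH 8.0 Tris buffer with Tween 20) followed for 15 minutes at room temperature (~20% conversion). Percent inhibition from ex340/em450 signal change, fitted by 4-parameter Hill equation.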
# [2] = system: Zika virus NS2B-NS3 protease (unlinked complex); experiment: Primary screen GU Rhodamine qHTS for Zika virus inhibitors: Unlinked NS2B-NS3 protease assay (AID 1347159); details: Recombinant ZIKV NS2B-NS3 protease, Rhodamine110 substrate fluorescence; series mostly up to 107 µM; further: nearly all actives have a fitted effect of over 60% in size; further: potency means the concentration at half of the fitted maximal effect
# In short: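 Percent inhibition came from the 15-min rise in Rhodamine110 fluorescence (1.5 microM substrate, ~15% conversion), normalized to no-inhibitor and no-enzyme wells and Hill-fitted. Unlinked protease, 25 nM, pH 8.0 Tris buffer; compounds up to 114 microM, 15-min preincubation.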
# [3] = system: Zika virus NS2B-NS3 protease (linked construct); experiment: Primary screen NINDS Rhodamine qHTS for Zika virus inhibitors (AID 1347160); details: purified NS2B-NS3 protease, Rhodamine110 substrate fluorescence; series mostly up to 57.1 µM; further: nearly all actives have a fitted effect of over 55% in size; further: potency means the concentration at half of the fitted maximal effect
# In short: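 Rhodamine110-peptide cleavage (1.5 µM substrate) by 25 nM linked NS2B-NS3 enzyme at pH 8.0 (Tris, Tween 20), after 15 min RT preincubation with compounds; 15-min fluorescence change normalized to controls and Hill-fitted.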
# [4] = ZIKV-mCherry secondary qHTS for Zika virus inhibitors (AID 1347158); details: Vero cells, ZIKV-mCherry infection imaging, 48-72 h; series mostly up to 49.2 µM; further: top concentration of the series differs between compounds
# In short: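 Read-out is percent infection: mCherry-positive Vero cells (nuclear-proximal intensity >450 RFU, 3 SD above negative controls) counted by high-content imaging of Hoechst-stained, PFA-fixed wells after 48-72 h with ZIKV-mCherry at MOI 1 and compound.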
# [5] = Vero cells viability qHTS for Zika virus inhibitors (AID 1347167); details: cytotoxicity counter-screen (Zika); series mostly up to 45.9 µM
# In short: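 Luminescent ATP readout (CellTiter Glo) after 30 min at 37 degrees C gives viability; cells in DMEM + 4% FBS were treated 24 to 48 hours with compound, following overnight attachment.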
# [6] = Tertiary RLuc qRT-PCR qHTS assay for Zika virus inhibitors (AID 1347169); details: infected Vero cells, reporter luminescence, 48-72 h; series mostly up to 45.9 µM; further: nearly all actives have a fitted effect of over 55% in size; further: potency means the concentration at half of the fitted maximal effect
# In short: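 Vero cells (1,000 per well) plated overnight at 37 degrees C, treated with compound in DMSO, then infected with recombinant ZIKV-RLuc (Cambodian) at MOI 1-2 for 48-72 hrs. Live-cell Renilla luciferase substrate added; luminescence read after 1-1.5 hrs.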
# [7] = Confirmatory screen NINDS Rhodamine qHTS for Zika virus inhibitors (AID 1347161); details: purified enzyme assay, Rhodamine110 substrate fluorescence, 15 min; series mostly up to 114 µM; further: nearly all actives have a fitted effect of over 60% in size; further: potency means the concentration at half of the fitted maximal effect
# In short: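 Purified NS2B-NS3 protease with the NS2B hydrophilic domain joined by a flexible linker (25 nM) in 10 mM Tris-HCl pH 8.0, 0.01% Tween 20, preincubated 15 min at RT with compound; Rhodamine110 peptide substrate 1.5 µM; fluorescence change over 15 min; 4-parameter Hill fit.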
# [8] = system: Zika virus NS2B-NS3 protease (linked); experiment: 384 well plate NINDS AMC confirmatory qHTS for Zika virus inhibitors (AID 1347163); details: Recombinant NS2B-NS3 protease, Ac-VKTGKR-AMC fluorescence; further: potency means the concentration at half of the fitted maximal effect; nearly all actives have a fitted effect of over 50% in size
# In short: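 Enzyme (5, 30 or 60 nM final) first met test compounds for ~15 min. The AMC-tagged peptide Ac-VKTGKR-AMC followed at 30 microM. Fluorescence was then recorded at 25 min and scaled against no-enzyme and no-inhibitor wells.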
# [9] = OV-KATE Cancer Cell Toxicity qHTS against the NCATS CANVASS Library (AID 1347345); details: OV-KATE cells viability, CellTiter-Glo luminescence, 72 h; series mostly up to 38.3 µM
# In short: (§1)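 Quantitative HTS format: an 11-concentration series was applied to 1000 cells/well following a 4-hour attachment. Cultures ran 72 hours before ATP luminescence detection by CellTiter-Glo.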
# [10] = HPAF-II Cancer Cell Toxicity qHTS against the NCATS CANVASS Library (AID 1347346); details: HPAF-II viability, CellTiter-Glo ATP luminescence, 72 h; series mostly up to 38.3 µM; further: nearly all actives have a fitted effect of over 55% in size
# In short: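 1000 HPAF-II cells/well; 4 h pre-incubation; 11-pnt compound titration; 72 h, 37 degrees C/5% CO2; CellTiter-Glo, 15 min RT; luminescence read.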
# [11] = UWB1.289 Cancer Cell Toxicity qHTS against the NCATS CANVASS Library (AID 1347347); details: UWB1.289 viability, CellTiter-Glo luminescence, 72 h; series mostly up to 38.3 µM; further: nearly all actives have a fitted effect of over 60% in size
# In short: as §1
# [12] = OV-SAHO Cancer Cell Toxicity qHTS against the NCATS CANVASS Library (AID 1347348); details: OV-SAHO viability, CellTiter-Glo luminescence, 72 h; series mostly up to 38.3 µM; further: nearly all actives have a fitted effect of over 55% in size
# In short: as §1
# [13] = Panc-1005 Cancer Cell Toxicity qHTS against the NCATS CANVASS Library (AID 1347349); details: Panc-1005 viability, CellTiter-Glo luminescence, 72 h; series mostly up to 38.3 µM; further: nearly all actives have a fitted effect of over 60% in size
# In short: as §1
# [14] = SW1088 Cancer Cell Toxicity qHTS against the NCATS CANVASS Library (AID 1347350); details: SW1088 viability, CellTiter-Glo luminescence, 72 h; at 38.3 µM (top of the series); further: nearly all actives have a fitted effect of over 75% in size
# In short: as §1
# [15] = U-118MG Cancer Cell Toxicity qHTS against the NCATS CANVASS Library (AID 1347351); details: U-118MG viability, CellTiter-Glo luminescence, 72 h; series mostly up to 38.3 µM
# In short: as §1
# [16] = target: Lysine-specific demethylase 5B (Homo sapiens) (UniProt Q9UGL1); experiment: Optimization screen for KDM5B Histone Demethylases FDH coupled qHTS against the LOPAC library (AID 1347166); details: KDM5B demethylation, FDH-coupled NADH fluorescence (FDH is formaldehyde dehydrogenase); series mostly up to 57.5 µM
# Sequence of Lysine-specific demethylase 5B (Homo sapiens) (Q9UGL1 whole entry, looked up): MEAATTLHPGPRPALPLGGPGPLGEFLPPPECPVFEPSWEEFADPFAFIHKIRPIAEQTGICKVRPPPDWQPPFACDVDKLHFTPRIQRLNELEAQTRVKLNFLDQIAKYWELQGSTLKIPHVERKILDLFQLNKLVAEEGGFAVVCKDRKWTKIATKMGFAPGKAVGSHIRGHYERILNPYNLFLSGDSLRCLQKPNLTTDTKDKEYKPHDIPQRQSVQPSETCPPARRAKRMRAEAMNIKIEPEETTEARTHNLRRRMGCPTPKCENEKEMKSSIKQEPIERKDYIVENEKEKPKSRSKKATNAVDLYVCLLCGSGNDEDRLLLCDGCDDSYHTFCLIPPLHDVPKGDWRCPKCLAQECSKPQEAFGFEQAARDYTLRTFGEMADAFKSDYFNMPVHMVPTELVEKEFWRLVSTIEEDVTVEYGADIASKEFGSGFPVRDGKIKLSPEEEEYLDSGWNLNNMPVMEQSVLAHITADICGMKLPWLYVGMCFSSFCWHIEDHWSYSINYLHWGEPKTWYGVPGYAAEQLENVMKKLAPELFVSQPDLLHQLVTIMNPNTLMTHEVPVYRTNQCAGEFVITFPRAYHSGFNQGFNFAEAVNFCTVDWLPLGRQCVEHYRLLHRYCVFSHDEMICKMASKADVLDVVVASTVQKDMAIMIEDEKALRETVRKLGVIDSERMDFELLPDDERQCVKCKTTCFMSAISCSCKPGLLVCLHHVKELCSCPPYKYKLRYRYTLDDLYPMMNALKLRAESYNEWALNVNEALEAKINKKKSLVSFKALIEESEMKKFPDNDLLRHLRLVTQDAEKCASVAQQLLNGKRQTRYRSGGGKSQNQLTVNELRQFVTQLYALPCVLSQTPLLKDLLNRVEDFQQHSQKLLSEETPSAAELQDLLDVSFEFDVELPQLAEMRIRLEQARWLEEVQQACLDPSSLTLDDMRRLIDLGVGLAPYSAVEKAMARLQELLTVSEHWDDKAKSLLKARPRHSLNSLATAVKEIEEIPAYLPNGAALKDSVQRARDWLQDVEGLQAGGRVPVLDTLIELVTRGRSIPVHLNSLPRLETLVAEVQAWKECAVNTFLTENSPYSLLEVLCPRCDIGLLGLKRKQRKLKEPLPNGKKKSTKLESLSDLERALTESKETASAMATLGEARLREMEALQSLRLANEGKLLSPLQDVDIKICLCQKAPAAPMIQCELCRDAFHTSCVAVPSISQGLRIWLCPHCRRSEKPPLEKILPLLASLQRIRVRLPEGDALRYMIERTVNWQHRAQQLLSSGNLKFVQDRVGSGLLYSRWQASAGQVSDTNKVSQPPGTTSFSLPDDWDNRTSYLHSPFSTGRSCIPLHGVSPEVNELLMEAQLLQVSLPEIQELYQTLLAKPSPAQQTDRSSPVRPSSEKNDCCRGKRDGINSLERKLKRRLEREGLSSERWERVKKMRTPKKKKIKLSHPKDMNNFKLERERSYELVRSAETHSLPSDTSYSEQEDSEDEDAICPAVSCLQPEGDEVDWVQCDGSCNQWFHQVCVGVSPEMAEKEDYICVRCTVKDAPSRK
# In short: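 KDM5BDeltaAP (200nM final) in 50mM HEPES pH 7.5, 0.01% Tween-20 was preincubated with compound for 10 min at room temperature. A substrate mix of 12.5uM H3K4Me3, 25uM a-ketoglutarate, ascorbate, Fe2+, NAD+ and formaldehyde dehydrogenase was then added. NADH fluorescence (340/450 nm) was read initially and after 30 min.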
# [17] = Confirmatory screen GU Rhodamine qHTS for Zika virus inhibitors qHTS (AID 1347157); details: purified enzyme assay, Rhodamine110 substrate fluorescence, 15 min; series mostly up to 65.2 µM; further: nearly all actives have a fitted effect of over 70% in size
# In short: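 A qHTS format was used, with compound concentrations ranging up to 114 microM. Each compound was preincubated with 25 nM NS2B-NS3 protease, and the substrate was then added at 1.5 microM. Curves were fitted with a 4-parameter Hill model.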
structure (smiles),measurement,setting,value
CO[C@H]1C[C@@H]2CC[C@@H](C)[C@@](O)(O2)C(=O)C(=O)N2CCCC[C@@H]2C(=O)O[C@H]([C@H](C)C[C@@H]2CC[C@H](OCCO)[C@H](OC)C2)CC(=O)[C@H](C)C=C(C)[C@@H](O)[C@@H](OC)C(=O)[C@H](C)C[C@H](C)C=CC=CC=C1C,Potency,[1],inactive
O=C(NCc1ccccc1)c1csc(Nc2ccncn2)n1,Potency,[1],inactive
same,Potency,[2],inactive
same,Potency,[3],inactive
C[C@H](NC(=O)c1sccc1OCc1ccc(Cl)cc1)c1ccccc1,Potency,[1],inactive
COc1cc(N2CCC(N3CCN(C)CC3)CC2)ccc1Nc1ncc(Cl)c(Nc2ccccc2S(=O)(=O)C(C)C)n1,Potency,[1],inactive
same,Potency,[2],inactive
same,Potency,[3],inactive
C[N+](C)(C)CC(=O)O,Potency,[1],inactive
O=c1ccn([C@@H]2O[C@H](CO)[C@H](O)[C@H]2O)c(=O)[nH]1,Potency,[1],inactive
C[C@H](NC(=O)C(=O)Nc1ccccc1C(C)(C)C)C(=O)N[C@@H](CC(=O)O)C(=O)COc1c(F)c(F)cc(F)c1F,Potency,[1],inactive
same,outcome,[4],inactive
same,Potency,[5],inactive
same,Potency,[6],inactive
CC=CC(=O)N(CC)c1ccccc1C,Potency,[1],inactive
Cc1cc(OCCCc2c(C(=O)O)n(Cc3cccnc3)c3c(-c4c(COc5ccc(N6CCN([S+](C)(=O)[O-])CC6)cc5)nn(C)c4C)cccc23)cc(C)c1Cl,Potency,[7],3.11 µM (active)
same,Potency,[8],31.6 µM (active)
CC(=O)Nc1ccc([C@H](C)C(=O)Nc2ncc(C(C)C)s2)cc1,Potency,[8],112 µM (active)
same,Potency,[5],inactive
same,Potency,[6],1.04 µM (active)
COC(=O)[C@@H]1[C@H]2C[C@H]3c4[nH]c5ccccc5c4CCN3C[C@@H]2CC[C@@H]1O,outcome,[9],inactive
same,outcome,[10],inactive
same,outcome,[11],inactive
same,outcome,[12],inactive
same,outcome,[13],inactive
same,outcome,[14],inactive
same,outcome,[15],inactive
O=C(O)C(O)Cc1ccc(O)c(O)c1 (stereo unspecified),Potency,[3],3.49 µM (active)
same,outcome,[9],inactive
same,outcome,[10],inactive
same,outcome,[11],inactive
same,outcome,[12],inactive
same,outcome,[14],inactive
same,outcome,[15],inactive
CCN(CC)CCOC(=O)c1ccc(N)cc1,Potency,[1],inactive
same,outcome,[16],inactive
CCn1c(C(=O)N(C2CC2)C2CC2)cc2c3c(ncn3C)c(Nc3cc(C)n(C)n3)nc21,Potency,[2],inactive
same,Potency,[3],inactive
O=C(O)c1c(Cl)c(Cl)c(Cl)c(Cl)c1-c1c2cc(I)c(=O)c(I)c-2oc2c(I)c(O)c(I)cc12,Potency,[17],inactive
same,Potency,[7],inactive
same,Potency,[6],inactive
O=C1NCC2(CCN(CCc3ccccc3)CC2)O1,Potency,[1],inactive
same,outcome,[16],inactive
CC(C)n1nc(-c2ccc3oc(N)nc3c2)c2c(N)ncnc21,Potency,[2],inactive
same,Potency,[3],inactive
C[N+](C)(C)CCCCCC[N+](C)(C)C,Potency,[1],inactive
same,outcome,[16],inactive
O=C(Nc1ccccc1-c1cn2c(CN3CCNCC3)csc2n1)c1cnc2ccccc2n1,Potency,[2],inactive
same,Potency,[3],inactive
CN(C)Cc1ccc(-c2nc3cccc4c3n2CCNC4=O)cc1,Potency,[2],inactive
same,Potency,[3],inactive
COc1cc2ncnc(-n3nc(-c4ccccn4)nc3N)c2cc1OC,Potency,[2],inactive
same,Potency,[3],inactive
CC(C)(C)c1cc(C(=O)O)c(NC(=O)Nc2ccc3[nH]ncc3c2)s1,Potency,[2],17.8 µM (active)
Cc1cccc(C)c1OCC(C)N (stereo unspecified),Potency,[1],inactive
same,outcome,[16],inactive
CCCCCN(C)CCC(O)(P(=O)(O)O)P(=O)(O)O,outcome,[16],inactive
O=c1cc(-c2ccccc2)oc2cc(O)c(O)c(O)c12,outcome,[4],inactive
same,Potency,[3],17.5 µM (active)
same,Potency,[8],141 µM (active)
same,Potency,[5],inactive
same,Potency,[6],inactive
same,outcome,[9],inactive
same,outcome,[10],inactive
same,outcome,[12],inactive
same,outcome,[13],inactive
same,outcome,[15],inactive
CCCCC1C(=O)N(c2ccccc2)N(c2ccccc2)C1=O,Potency,[1],inactive
same,outcome,[16],inactive
COCCOC(=O)C1=C(C)NC2=C(C(=O)CC(c3ccccc3OC)C2)C1c1cccc(O)c1 (stereo unspecified),Potency,[2],inactive
same,Potency,[3],inactive
NCCS,outcome,[16],inactive
O=C(CCN1CCN(C(=O)OCc2cc(Cl)cc(Cl)c2)CC1)c1ccc2[nH]c(=O)oc2c1,Potency,[2],44.7 µM (active)
CC1CCC(C(=O)N(c2cc(C#CC(C)(C)C)sc2C(=O)O)C2CCC(O)CC2)CC1 (stereo unspecified),Potency,[2],7.94 µM (active)
same,Potency,[7],5.53 µM (active)
same,Potency,[5],inactive
NC(N)=Nc1nc(CSCC/C(N)=N/S(N)(=O)=O)cs1,Potency,[1],inactive
same,outcome,[16],inactive
COc1ccc2c(Oc3ccc(NC(=O)c4c(C)n(CC(C)(C)O)n(-c5ccccc5)c4=O)nc3)ccnc2c1,Potency,[2],inactive
same,Potency,[3],inactive
O=c1cc(-c2ccc(O)cc2)oc2cc(O)cc(O)c12,Potency,[1],inactive
same,outcome,[16],inactive
CC(C)(C)c1ccc(C(O)CCCN2CCC(C(O)(c3ccccc3)c3ccccc3)CC2)cc1 (stereo unspecified),Potency,[1],inactive
same,outcome,[16],inactive
COc1cc2nc(-c3ccc(N4CCN(C)CC4)cc3)nc(NCCN3CCOCC3)c2cc1OC,Potency,[2],inactive
same,Potency,[3],inactive
